Experimental data as given in PubChem BioAssay AID588335 (The Scripps Research Institute Molecular Screening Center, 2011).
Among all 360,000 compounds or so, about 4,500 (1.2%) were called active. This is one part of a sample in which actives are shown more often than they occur. Unmarked numbers belong to inactive results. No stated cut-off is given here; in the data, active means inhibition above about 30%; inactive means the rest.

Assay: GDH-TPI coupling enzyme inhibitors, primary screen, artefact control for M. tuberculosis FBA inhibitor project, biochemical, absorbance, full deck (AID 588335);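 further: 0% = DMSO wells and 100% = wells lacking the enzyme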
Conditions: GDH-TPI coupled enzyme counterscreen, NADH absorbance; at 4.8 µM; hits give high values
For `O=C(NCCCN1CCN(c2ccc(F)cc2)CC1)Nc1ccc([N+](=O)[O-])cc1`, the inhibition was 21.2%.
In the case of `CCSc1nnc(SCC(=O)NNC(=O)c2ccccc2F)s1`, the inhibition is reported as -1.01%.
With `O=C(NN=Cc1ccc(N2CCOCC2)cc1)c1cc2ccccc2cc1O` the inhibition was 50.6% (active).
For `Cc1ccccc1Nc1scc(-c2ccc(Br)cc2)[n+]1-c1ccccc1C`, the inhibition was -1.89%.
In the case of `O=C(COC(=O)CCC(=O)c1cccs1)NCc1ccco1`, the inhibition is reported as 5.96%.
In the case of `Cc1ccccc1-n1c(C)cc(/C=C2\NC(=O)NC2=O)c1C`, the inhibition is reported as 32.7% (active).
`CCC(=O)c1ccc(OC(=O)/C=C/c2cc(OC)c(OC)c(OC)c2)cc1` showed an inhibition of 14.9%.
With `COc1cccc(C2/C(=C(/O)c3ccc(F)cc3)C(=O)C(=O)N2CCN(C)C)c1` (stereo not given) the inhibition was 10.2%.
`Cc1nonc1C(=O)N/N=C/c1ccc(O)cc1` showed an inhibition of 29.1%.
`CN(CC(=O)Nc1ccccc1F)CC(=O)Nc1ccccc1Br` gave an inhibition of -8.02%.
With `CC(C)CC1(C(=O)NCc2ccccn2)C=CCN1C(=O)c1ccccc1` (stereo not given) the inhibition was 1.72%.
For `COc1ccc2c(c1)C(=O)CC(c1ccccc1)O2` (stereo not given), the inhibition was 0.86%.
`Nc1nc(O)c(CC(=O)O)s1` showed an inhibition of 5.96%.
`O=C1C(=O)N(CCN2CCOCC2)C(c2cccc(Cl)c2)/C1=C(/O)c1ccc2c(c1)OCO2` (stereo not given) showed an inhibition of 17.7%.
Work on `O=C(COC(=O)/C=C/c1ccc2c(c1)OCO2)NC1CCS(=O)(=O)C1` (stereo not given) yielded an inhibition of 23.7%.
In the case of `O=C(N/N=C/c1cc([N+](=O)[O-])ccc1O)/C(=C\c1cccs1)NC(=O)c1ccccc1`, the inhibition is reported as 15.7%.
In the case of `CC(NC(=O)C(=O)N/N=C/c1ccc(Cl)cc1)c1ccccc1` (stereo not given), the inhibition is reported as -6.35%.
Work on `CC1(C)CC(=O)C2=C(C1)NCN(CCCN1CCOCC1)C2` yielded an inhibition of 6.39%.
`COc1ccc(/C=N/n2nnnc2N)cc1OC` gave an inhibition of 21.5%.
Work on `O=C(COc1ccc2ccc(=O)oc2c1)NCC(O)c1ccccc1` (stereo not given) yielded an inhibition of 7.87%.
For `COc1cccc(/C=C/C(=O)Nc2ccc3c(c2)OCCO3)c1`, the inhibition was 9.4%.
For `COCc1ccc(C(=O)N2CCc3c([nH]c4ccccc34)C2c2ccccn2)s1` (stereo not given), the inhibition was -1.89%.
`CCCCn1c(N)c(N(CCOC)C(=O)c2sc3ccccc3c2Cl)c(=O)[nH]c1=O` gave an inhibition of 0%.
With `COc1cc(/C=N/NC(=O)c2cccnc2)ccc1OC(=O)c1cccc(Br)c1` the inhibition was 7.96%.
With `Cc1ccc(Cn2c(NC(=O)c3ccco3)nc3ccccc32)cc1` the inhibition was 37.1% (active).
`CCN(CC)c1ccc(NC(=O)CCc2nnc3ccc(N4CCCCC4)nn23)c(C)c1` showed an inhibition of 13.9%.
In the case of `CC1(C(=O)Nc2cccc(Oc3ccccc3)c2)CCN1Cc1ccccc1Cl` (stereo not given), the inhibition is reported as 11.5%.
For `Cn1c(SCC(=O)c2ccccc2)ncc(C(=O)Nc2ccc(F)cc2)c1=O`, the inhibition was 2.1%.
With `COc1ccc(C(=O)/C=C/c2ccc(-c3ccccc3)cc2)cc1CSCC(=O)O` the inhibition was 37.5% (active).
With `Cc1ccc(C(=O)N[C@H](C(=O)N2CCN(c3ncccn3)CC2)C(C)C)cc1` the inhibition was 4.42%.
`CCOc1ccc(NC(=O)CSc2nc3ccccc3c(=O)n2Cc2cccs2)cc1` gave an inhibition of 6.55%.
In the case of `CN1C(CC(=O)Nc2ccc(Br)cc2)c2ccccc2CC1(C)C` (stereo not given), the inhibition is reported as 2.84%.
Work on `COc1ccc(C(=O)Oc2ccc(-c3nnco3)cc2)cc1S(=O)(=O)N1CCOCC1` yielded an inhibition of 7.83%.
With `CN(C)C(=O)CCc1ccc2c3c([nH]c2c1)[C@]1(C)[C@@H](C(=O)N2CCOCC2)C[C@H](CC(=O)NCCc2ccccn2)C(=O)N1CC3` the inhibition was 3.64%.
With `Cc1cc(=O)oc(C)c1C(=O)NCCN(C)Cc1ccccc1` the inhibition was 45.1% (active).
Work on `CCCc1nc(N2CCN(C)CC2)c2sc(=S)n(-c3ccccc3)c2n1` yielded an inhibition of 11.9%.
Compound `COc1ccc(CC2c3cc(OC)c(OC)cc3CC[N+]2(C)CCC(=O)OCCCCCOC(=O)CC[N+]2(C)CCc3cc(OC)c(OC)cc3C2Cc2ccc(OC)c(OC)c2)cc1OC` (stereo not given) has an inhibition of -11.1%.
Work on `O=C(NC(=S)Nc1cc(C(F)(F)F)ccc1N1CCOCC1)c1ccc(-c2cccc(Cl)c2)o1` yielded an inhibition of -2.21%.
In the case of `C/C(=N\NC(=S)NC1CCCCC1)c1ccc(C)o1`, the inhibition is reported as 12.9%.
Work on `CCOC(=O)N/N=C/c1cn(Cc2ccccc2Cl)c2ccccc12` yielded an inhibition of 17%.
In the case of `O=C(NNS(=O)(=O)c1ccccc1C(F)(F)F)c1cc2ncc(C(F)(F)F)cc2s1`, the inhibition is reported as 12.3%.
With `CCCSC1=C(C#N)C(c2ccccc2C)C(C(=O)OC)C(=O)N1` (stereo not given) the inhibition was 3.67%.
For `O=C(O)C1=CCCN(CCON=C(c2ccccc2)c2ccccc2)C1`, the inhibition was -4.66%.
`CCc1nnc(NC(=O)CCC(=O)N2CCN(c3cc(C)ccc3C)CC2)s1` gave an inhibition of -2.21%.
For `COc1ccc(-c2nonc2NC(=O)c2oc3ccc(F)cc3c2C)cc1OC`, the inhibition was -4.27%.
In the case of `O=c1oc2c(CN3CCCCC3)c(O)ccc2c2c1CCCCC2`, the inhibition is reported as 30.6% (active).
In the case of `CC(=O)N1C(C)c2ccccc2C(C)(C)CC12CCCCC2` (stereo not given), the inhibition is reported as 4.51%.
Compound `CCCC(=O)N1CCC(CCC(=O)NC2CC2)CC1` has an inhibition of -6.29%.
In the case of `CCc1nn(CC(=O)N2CCN(c3cc(C)ccc3C)CC2)c(=O)c2cc3occc3n12`, the inhibition is reported as 3.06%.
With `CC(=O)c1sc(NC(=O)c2ccc(C)cc2)nc1C` the inhibition was 31.3% (active).
For `COc1ccc(-c2c(-c3cc(OC)cc(OC)c3)n(C)c3ccc(-c4ccn[nH]4)cc23)cc1`, the inhibition was 10.2%.
With `Cc1ccc(CNC(=O)CC(NC(=O)c2ccccc2)c2ccccc2)cc1` (stereo not given) the inhibition was -12.7%.
In the case of `Cc1ccc2c(c1)C1C[N+](C)(CC(=O)c3ccccc3)CCC1N2C(=O)c1ccccc1Cl` (stereo not given), the inhibition is reported as -8.62%.
Compound `O=C(Nc1ccc(OCC(=O)N2CCOCC2)cc1)c1cc(F)c(F)cc1Cl` has an inhibition of 6.18%.
In the case of `COc1cc(/C=N/NC(=S)Nc2cccnc2)cc(OC)c1O`, the inhibition is reported as 31.5% (active).
Work on `O=C(NCCc1ccccn1)c1cc(-c2ccc(Cl)cc2)nc2ccccc12` yielded an inhibition of 19.5%.
In the case of `O=C(CN1C(=O)S/C(=C\c2ccccc2F)C1=O)NCCCn1ccnc1`, the inhibition is reported as 33.6% (active).
With `Cc1c(C)c2c(OCC(=O)N[C@@H](C(=O)O)c3ccccc3)cc3c(c2oc1=O)CCC(C)(C)O3` the inhibition was 35.3% (active).
Compound `CCCCOc1ccc(Cl)cc1CSc1nncn1N` has an inhibition of -8.67%.
Work on `Fc1ccccc1/C=N/Nc1cc(N2CCCCC2)ncn1` yielded an inhibition of 18.5%.
With `Cc1cc2c(C)nc(N/N=C/c3ccccc3)nc2o1` the inhibition was 28.5%.
`CCOC(=O)c1sc(N(Cc2ccccc2)C(=O)CN2C(=O)CN(C)C2=O)nc1C` showed an inhibition of -10.6%.
`CC(C)C(=O)N1CC(=O)Nc2ccc(F)cc2C1c1ccc(F)cc1` (stereo not given) gave an inhibition of 2.76%.
With `C/C(=N/NC(=S)Nc1ccccc1)c1ccc2c(c1)OCO2` the inhibition was 12.9%.
Work on `COc1cc(OC)c(OC)cc1CN1CCN(C(=O)c2cccc3ccccc23)CC1` yielded an inhibition of 0%.
For `CC1(C)CC(=O)C2=C(C1)N=C1SCCC(=O)N1C2c1ccc(C(F)(F)F)cc1` (stereo not given), the inhibition was 31% (active).
With `N#Cc1ccc(Cn2cc(C(=O)c3ccco3)c3ccccc32)cc1` the inhibition was 31.5% (active).
`O=C1N=C(N2CCOCC2)CS1` showed an inhibition of -6.56%.
`COc1ccc2sc(-c3ccccc3OC)c(-c3ccc(OCCN4CCCC4)cc3)c2c1` showed an inhibition of 8.81%.
With `COC(=O)C(C(=O)Nc1cccc(C)n1)C1CCCCCC1` (stereo not given) the inhibition was 14.9%.
In the case of `Cn1c(=NC(=O)c2ccco2)sc2cccc(F)c21`, the inhibition is reported as 51% (active).
`Cc1cc(OC(=O)c2ccccc2)c([N+](=O)[O-])c(=O)[nH]1` showed an inhibition of 3.89%.
With `CCOC(=O)c1c(NC(=S)SC)sc(C(=O)N2CCc3ccccc3C2)c1C` the inhibition was 1.83%.
Work on `Cc1nnsc1C(=O)N/N=C/c1cccc(C(F)(F)F)c1` yielded an inhibition of 5.54%.
Work on `CC(NC(=O)C(=O)Nc1nccs1)c1ccccc1` (stereo not given) yielded an inhibition of 9.56%.
In the case of `COc1cccc(/C=C(/CC(=O)Nc2ccc(N3CCOCC3)cc2)c2nc3ccccc3s2)c1`, the inhibition is reported as 32.1% (active).
For `COc1ccc(/C=N/NC(=O)c2ccc3c(c2)OCCO3)c(OC)c1`, the inhibition was 35.4% (active).
With `COc1cc(C(=O)N/C(=C\c2cn(C)c3ccccc23)C(=O)N2CCOCC2)cc(OC)c1OC` the inhibition was 33.6% (active).
Compound `O=C(Cn1cc(/C=N/NC(=O)c2cccc(C(F)(F)F)c2)c2ccccc21)Nc1ccc(F)cc1` has an inhibition of 9.15%.
`Cc1nc(-c2ccc(Cl)cc2)sc1C(=O)CBr` gave an inhibition of 22.6%.
Work on `C=CCNC(=O)COc1coc(CN2CCN(Cc3ccccc3)CC2)cc1=O` yielded an inhibition of -4.97%.
Compound `O=C(CCNC(=O)c1ccccc1Cl)NN=Cc1ccco1` has an inhibition of 10.8%.
Work on `Cn1c(SCC(=O)N2CCOCC2)nnc1-c1ccc(NC(=O)c2ccccc2F)cc1` yielded an inhibition of 0%.
With `O=C(O)c1ccc(COCC(F)(F)F)cc1` the inhibition was 6.06%.
In the case of `COc1ccc(C(=O)N/N=C2\CCS(=O)(=O)c3ccc(F)cc32)cc1OC`, the inhibition is reported as 32.9% (active).
For `C=CCSC(CC)(CC)C(N)=O`, the inhibition was 3.59%.
`COc1ccc(CCNC(=O)COC(=O)c2ccc[nH]c2=O)cc1` gave an inhibition of 7.19%.
`CCn1c(SCC(=O)NCC2CCCO2)nc2ccccc21` (stereo not given) gave an inhibition of -11%.
`CSCC[C@H](NC(=O)NCc1cccs1)C(=O)O` showed an inhibition of -3.14%.
In the case of `Cc1cc(=O)oc2c3c(cc(OCC(=O)NCC(O)c4ccccc4)c12)OC(C)(C)CC3` (stereo not given), the inhibition is reported as 15.3%.
`CCOC(=O)c1sc(/N=C/Nc2nc(C)c(C(=O)OCC)s2)nc1C` showed an inhibition of 0.95%.
In the case of `CN(C)c1ccc(Nc2c3c4c(cccc4n(C)c2=O)C(=O)c2ccccc2-3)cc1`, the inhibition is reported as 5.68%.
`CC(C(=O)Nc1ccc(F)c(F)c1F)N1CCCCCC1` (stereo not given) showed an inhibition of -6.72%.
With `CCCCN(C(=O)c1ccc2ccccc2c1)c1c(N)n(CCCC)c(=O)[nH]c1=O` the inhibition was 1.27%.
`CC(=O)N1CCc2cc(Br)cc(S(=O)(=O)CCC(=O)Nc3c(C)n(C)n(-c4ccccc4)c3=O)c21` gave an inhibition of 0%.
